PubChem BioAssay (NCI)
Values joined by “and” are separate entries in the source; they are usually repeats but may differ in a detail not shown here. Equal values may be shown once. This is part of a sample that, as a whole, favours compounds with a hit. Of some 83,000 tested, about 20% had one in any assay.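 Negative percent growth values reflect cell death: -40 means 40% of the cells present at the start died, and -100 means all died.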 Unmarked numbers belong to inactive results. Active and inactive are the calls of the source. The calls were made as follows: active = growth percent below 10; inactive = the rest.

Legend:
Experiment in all cases: NCI-60 one-dose screen, 48 h (100 = growth as untreated, 0 = no growth, -100 = all killed)
Conditions in all cases: 10 µM unless noted
SR leukemia = tested on: SR leukemia
RPMI-8226 leukemia = tested on: RPMI-8226 leukemia
OVCAR-8 ovarian = tested on: OVCAR-8 ovarian
OVCAR-5 ovarian = tested on: OVCAR-5 ovarian
OVCAR-4 ovarian = tested on: OVCAR-4 ovarian
IGROV1 ovarian = tested on: IGROV1 ovarian
OVCAR-3 ovarian = tested on: OVCAR-3 ovarian
NCI/ADR-RES ovarian = tested on: NCI/ADR-RES ovarian
T-47D breast = tested on: T-47D breast
BT-549 breast = tested on: BT-549 breast
MDA-MB-435 melanoma = tested on: MDA-MB-435 melanoma
MCF7 breast = tested on: MCF7 breast
HCT-116 colon = tested on: HCT-116 colon
HCC-2998 colon = tested on: HCC-2998 colon
KM12 colon = tested on: KM12 colon
MDA-MB-468 breast = tested on: MDA-MB-468 breast
SK-OV-3 ovarian = tested on: SK-OV-3 ovarian
HS 578T breast = tested on: HS 578T breast
SW-620 colon = tested on: SW-620 colon

Compound | growth (SR leukemia) | growth (RPMI-8226 leukemia) | growth (OVCAR-8 ovarian) | growth (OVCAR-5 ovarian) | growth (OVCAR-4 ovarian) | growth (IGROV1 ovarian) | growth (OVCAR-3 ovarian) | growth (NCI/ADR-RES ovarian) | growth (T-47D breast) | growth (BT-549 breast) | growth (MDA-MB-435 melanoma) | growth (MCF7 breast) | growth (HCT-116 colon) | growth (HCC-2998 colon) | growth (KM12 colon) | growth (MDA-MB-468 breast) | growth (SK-OV-3 ovarian) | growth (HS 578T breast) | growth (SW-620 colon)
C(=C\c1cc(/C=C/c2ccccc2)c2ccccc2n1)/c1ccccc1 | 36.7% | 25.3% | 78.4% | 136% | 98.6% | 118% | 103% | 69.7% | 78.3% | 126% | 84.8% | 37.3% | 17.3% | 101% | 95.6% | 107% | – | – | –
COc1ccc(C(SCCNCc2cc(N(C)C)ccn2)(c2ccccc2)c2ccccc2)cc1 | -43.2% (active) | -27.1% (active) | -5.35% (active) | – | 22.3% | 11.4% | -1.36% (active) | -46.1% (active) | -9.47% (active) | -13.4% (active) | -53.7% (active) | -48.5% (active) | -27% (active) | -81.9% (active) | -9.54% (active) | -58.2% (active) | -5.07% (active) | -23.1% (active) | -50.5% (active)
CNC(=O)c1cc(Oc2ccc3nc(NC(=O)Nc4cccc(OC(F)(F)F)c4)sc3c2)ccn1 | 37.3% | 51.7% | 6.11% (active) | 50.6% | 30.8% | 28.4% | 46.2% | -2.64% (active) | 47.4% | 0.174% (active) | 53.9% | 39.2% | 17.2% | 46.8% | 53.1% | 1.5% (active) | – | – | –
Cn1nc(C(F)(F)F)cc1-c1cc(Cl)c(COc2ccc(Cl)cc2)c(-c2ccc(Cl)c(C(F)(F)F)c2)c1O | -32.4% (active) | -39.2% (active) | -25.6% (active) | -1.15% (active) | 13.9% | 5.06% (active) | -8.73% (active) | -34.8% (active) | 13.1% | -51.6% (active) | -34.4% (active) | -14.3% (active) | -62.2% (active) | -33.1% (active) | -19.1% (active) | -23.9% (active) | – | – | –
CC1(c2cc3cc(Br)ccc3oc2=O)NC(=O)c2c(/C=C/C(=O)OC3CC4CCC3(C)C4(C)C)cccc2N1 (centres undefined) | 66.8% | 35.8% | 89% | – | 75.4% | 92.6% | 83.1% | 74% | 46.2% | 83.9% | 99.2% | 50.6% | 53.8% | 95.9% | 72.8% | 13.4% | 86.4% | 95.8% | 89.1%
COc1ccc([C@H](C)Nc2nc(Cl)nc3ccccc23)cc1 | 17.9% | 23.6% | 56.4% | 54.7% | 62.9% | 63.2% | 78.7% | 21.5% | 49.4% | 60.3% | 45.8% | 28.8% | 20.9% | 93.6% | 43% | 15.1% | – | – | –
C#CCOc1ccc(/C=N/Nc2nc(-c3ccc(F)cc3)cs2)cc1OC | 25.5% | 35.5% | 63.8% | – | 65.6% | 72.6% | 71.2% | 32.2% | 35.4% | 24.5% | 56.2% | 35.3% | 44.6% | 92.9% | 59.9% | 51.3% | 88% | 81.2% | 86.7%
CCN(CC)c1ccc(/C=N/Nc2nc(-c3ccc(Br)cc3)cs2)c(O)c1 | 3.58% (active) | 38.4% | 81.6% | – | 70.2% | 78.8% | 61.3% | 95.3% | 80.9% | 37.4% | 64.5% | 18.7% | 18.3% | 100% | 86.3% | 69% | 103% | 102% | 10.5%
O=c1oc2ccccc2cc1-c1csc(N=Nc2c(O)[nH]c3ccc(Cl)cc23)n1 | 96.3% | 117% | 110% | – | 99.5% | 120% | 102% | 103% | 93.6% | 104% | 106% | 81.4% | 106% | 103% | 103% | 106% and 94.5% | 94.1% | 99.2% | 109%
Cn1cc(-c2nc(N)nnc2-c2c[nH]c3ccc(F)cc23)c2cc(Br)cnc21 | 3.88% (active) | -6.78% (active) | 0.188% (active) | – | 29.8% | 15.8% | -33.2% (active) | 0.236% (active) | 43.5% | -42.4% (active) | -39.4% (active) | 4.55% (active) | -14.8% (active) | -40.9% (active) | -21.7% (active) | -20.2% (active) | 19.8% | 35.8% | 17.2%
CCC(C)(C)c1ccc(OCCCCN2CCN(c3ccncc3)CC2)cc1 | -24.2% (active) | -31.3% (active) | 67% | – | 56% | 55.5% | 51.1% | 59.7% | -41.6% (active) | 27% | 39.2% | -23.1% (active) | 8.09% (active) | -5.55% (active) | 37.4% | -67.2% (active) | 32.3% | 20.2% | 2.87% (active)
O=C(c1ccccc1)c1ccc2nc(-c3cccc(Cl)c3)[nH]c2c1 | 117% | 114% | 103% | – | 114% | 113% | 116% | 104% | 98.6% | 105% | 106% | 105% | 103% | 110% | 108% | 105% | 99.9% | 108% | 108%
N#Cc1c(-c2ccc(Br)cc2)nc2n[nH]c(-c3ccc(Br)cc3)c2c1-c1ccc(F)cc1 | 80.7% | 72.7% | 101% | 98.1% | 96.4% | 75.1% | 106% | 97.2% | 74.6% | 107% | 102% | 78.7% | 95.3% | 108% | 105% | 110% | – | – | –
CC(=O)Nc1cccc(-c2nc3cc(-c4ccc(O)cc4)ccc3n2C)c1 | 59% | 28.4% | 22.2% | – | 20.9% | 51.7% | 31.3% | 65.2% | 9.44% (active) | -8.08% (active) | 11.1% | 6.65% (active) | 45.7% | 88.2% | 37.5% | 7.83% (active) | 77.5% | 56.1% | 79.3%
O=c1cc(-c2ccccc2)oc2cc(OCCCC[P+](c3ccccc3)(c3ccccc3)c3ccccc3)cc(O)c12 | -39.8% (active) | -66.7% (active) | -61.1% (active) | – | -69.1% (active) | -75.7% (active) | -94% (active) | -68.3% (active) | -62.5% (active) | -83% (active) | -67.5% (active) | -79.1% (active) | -58.1% (active) | -93.1% (active) | -85.2% (active) | – | -83.4% (active) | -35.2% (active) | -81.7% (active)
CC(=O)OC[C@@]1(C)C2CC[C@]3(C)C(CC=C4C5CC(C)(C)CC[C@]5(C(=O)Nc5ccc(C)cc5)CC[C@]43C)[C@@]2(C)C[C@@H](OC(C)=O)[C@@H]1OC(C)=O (some centres undefined) | 30.9% | 13.8% | 40.3% | – | 40.2% | 60.9% | 48.9% | 40.4% | 17.5% | 51.3% | 48.8% | 25.6% | 24.7% | 44.8% | 51.9% | – | 54.3% | 86% | 40.5%
COc1ccc2[nH]cc(-c3nc(N)nnc3-c3cn(C)c4ncccc34)c2c1 | 33.5% | 58.2% | 64.4% | – | 78% | 32.9% | 16.2% | 99% | 50.8% | 36.5% | -1.52% (active) | 25.6% | 26.7% | 80.2% | 16.6% | 27.6% | 86.3% | 37.2% | 39.4%
